In the supplement of paper PMC9694430:

Columns and labels:
Assay in all cases: thermal shift delta Tm vs DMSO control; higher = stronger stabilization (binding)
Settings in all cases: 12.5 µM; protein concentration 2 µM
LOC_OS02G45750-cb003 = tested on: LOC_OS02G45750-cb003
Summary of the method: (§1)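 Heating from 25°C to 95°C at 0.05°C/s, fluorescence was recorded for 19.5 μl wells of 2 μM E. coli-expressed, purified rice kinase domain in 100 mM potassium phosphate pH 7.5, 150 mM NaCl, 10% glycerol and 5 × SYPRO Orange with compound in DMSO. Boltzmann fits gave melting temperatures for this differential scanning fluorimetry assay. The shift reported is the mean of three replicates against the DMSO-only protein.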

LOC_OS02G54510-cb004 = tested on: LOC_OS02G54510-cb004
Summary of the method: as §1

LOC_OS03G04050-cb001 = tested on: LOC_OS03G04050-cb001
Summary of the method: as §1

LOC_OS03G12390-cb001 = tested on: LOC_OS03G12390-cb001
Summary of the method: as §1

LOC_OS03G27990-cb004 = tested on: LOC_OS03G27990-cb004
Summary of the method: as §1

LOC_OS03G50450-cb001 = tested on: LOC_OS03G50450-cb001
Summary of the method: as §1

LOC_OS03G50810-cb003 = tested on: LOC_OS03G50810-cb003
Summary of the method: as §1

LOC_OS04G35114-cb001 = tested on: LOC_OS04G35114-cb001
Summary of the method: as §1

LOC_OS04G38480-cb003 = tested on: T1, LOC_OS04G38480-cb003
T1 sequence (whole entry): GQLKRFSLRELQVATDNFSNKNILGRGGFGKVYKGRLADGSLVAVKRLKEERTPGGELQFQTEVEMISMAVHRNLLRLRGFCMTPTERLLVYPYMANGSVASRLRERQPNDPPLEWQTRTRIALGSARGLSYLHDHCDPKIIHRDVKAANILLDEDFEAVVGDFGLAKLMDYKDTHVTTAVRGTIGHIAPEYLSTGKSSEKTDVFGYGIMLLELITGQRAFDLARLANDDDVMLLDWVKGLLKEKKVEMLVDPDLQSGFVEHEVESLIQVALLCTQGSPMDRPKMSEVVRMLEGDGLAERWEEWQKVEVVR
Summary of the method: as §1

LOC_OS04G41100-cb001 = tested on: T2, LOC_OS04G41100-cb001
T2 sequence (whole entry): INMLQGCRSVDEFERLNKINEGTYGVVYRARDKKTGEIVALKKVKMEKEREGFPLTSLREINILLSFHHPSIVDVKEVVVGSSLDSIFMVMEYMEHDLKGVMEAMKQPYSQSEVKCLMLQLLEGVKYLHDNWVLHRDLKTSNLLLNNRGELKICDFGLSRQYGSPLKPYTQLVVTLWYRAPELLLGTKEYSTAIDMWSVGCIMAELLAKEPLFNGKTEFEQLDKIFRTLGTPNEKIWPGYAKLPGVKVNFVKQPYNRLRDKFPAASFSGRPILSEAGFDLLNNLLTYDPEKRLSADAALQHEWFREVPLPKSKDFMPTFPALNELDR
Summary of the method: as §1
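Further: purified Escherichia coli-expressed rice kinase domain construct.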

| SMILES | thermal shift delta Tm (LOC_OS02G45750-cb003) | thermal shift delta Tm (LOC_OS02G54510-cb004) | thermal shift delta Tm (LOC_OS03G04050-cb001) | thermal shift delta Tm (LOC_OS03G12390-cb001) | thermal shift delta Tm (LOC_OS03G27990-cb004) | thermal shift delta Tm (LOC_OS03G50450-cb001) | thermal shift delta Tm (LOC_OS03G50810-cb003) | thermal shift delta Tm (LOC_OS04G35114-cb001) | thermal shift delta Tm (LOC_OS04G38480-cb003) | thermal shift delta Tm (LOC_OS04G41100-cb001) |
| --- | --- | --- | --- | --- | --- | --- | --- | --- | --- | --- |
| CNC(=O)c1ccccc1Sc1ccc2c(/C=C/c3ccccn3)n[nH]c2c1 [Axitinib] | 4.92 °C | 0.12 °C | 0.3 °C | 0.31 °C | 0.01 °C | 0.21 °C | 0.35 °C | 2.98 °C | 0.63 °C | 0.65 °C |
| COc1ccc2c(Oc3ccc(NC(=O)c4c(C)n(CC(C)(C)O)n(-c5ccccc5)c4=O)nc3)ccnc2c1 | 1.4 °C | 0.7 °C | 0.2 °C | 0.21 °C | 0.18 °C | 0.38 °C | 0.39 °C | 0.36 °C | 1.95 °C | 0.3 °C |
| COc1c(C)c(C(=O)c2ccc(N)c(C(=O)O)c2)n2ccccc12 | 0.38 °C | 0.3 °C | 0.46 °C | -0.07 °C | 0.21 °C | 0.58 °C | 0.22 °C | 0.79 °C | 0.31 °C | 0.29 °C |
| Cc1cc(NC(=O)c2cccc(NC(=O)/C=C/CN(C)C)c2)ccc1Nc1nccc(-c2cccnc2)n1 | 3.5 °C | 0.3 °C | 1.05 °C | 2.05 °C | 0.81 °C | 1.19 °C | 1.1 °C | 1.79 °C | 1.17 °C | 0.83 °C |
| COc1cc(OC)c(C=C2C(=O)Nc3ccccc32)c(OC)c1 | -0.14 °C | 0.07 °C | -0.08 °C | -0.35 °C | 0.05 °C | -0.29 °C | -0.06 °C | 0.7 °C | 0.58 °C | 0.2 °C |
| Cn1cc(/C=C2\C(=O)Nc3cccnc32)c2ccccc21 | 11.3 °C | 0.63 °C | 0.83 °C | 3.11 °C | 1.64 °C | 4 °C | 3.46 °C | 6.79 °C | 3.05 °C | 0.74 °C |
| CN1CCN(c2ccc(C(=O)Nc3n[nH]c4ccc(Cc5cc(F)cc(F)c5)cc34)c(NC3CCOCC3)c2)CC1 [Entrectinib (RXDX-101)] | 8.16 °C | 1.58 °C | 0.06 °C | 2.99 °C | 0.44 °C | 0.86 °C | 7.06 °C | 7.44 °C | 2.7 °C | 0.77 °C |
| O=C(O)c1ccc(-c2c[nH]c3ncc(-c4ccccc4)cc23)cc1C1CCCC1 | 1.28 °C | 0.31 °C | 0.69 °C | 0.39 °C | 0.6 °C | 1.12 °C | 0.8 °C | 2.01 °C | 4.2 °C | 0.44 °C |
| Cc1nc(Nc2cnn(C3CCNCC3)c2)nc2c1N(C)C(=O)c1cc3ccccc3cc1N2C | 2.86 °C | -0.12 °C | 0.18 °C | 1.89 °C | 0.13 °C | 0.69 °C | 0.96 °C | 1.48 °C | 1.64 °C | 0.38 °C |
| COc1cc2ncnc(Nc3ccc(F)c(Cl)c3)c2cc1NC(=O)/C=C/CN1CCCCC1 | 1.69 °C | 0.71 °C | 1.08 °C | 0.21 °C | 1.04 °C | 1.79 °C | 0.95 °C | 1.15 °C | 1.53 °C | 0.71 °C |
| Cc1ccc(NC(=O)Nc2cc(C(F)(F)F)ccc2F)cc1Nc1ccc2c(c1)NC(=O)/C2=C\c1ccc[nH]1 | 0.48 °C | -0.12 °C | 1.3 °C | 1.34 °C | 0.77 °C | 1.31 °C | 1.99 °C | -0.61 °C | -1.28 °C | 0.8 °C |
| COc1cc(OC)c(/C=C/S(=O)(=O)Cc2ccc(OC)c(NCC(=O)O)c2)c(OC)c1 | 0.52 °C | 0.14 °C | 0.35 °C | 0.36 °C | 0.04 °C | 0.44 °C | 0.25 °C | 0.47 °C | 1.33 °C | 0.67 °C |
| CCOc1cn(-c2ccc(F)cc2C)nc1C(=O)Nc1ccc(Oc2ccnc3cc(OC)c(OC)cc23)c(F)c1 | 1.39 °C | 0.07 °C | 0.15 °C | 0.26 °C | 0.2 °C | 0.09 °C | 1.07 °C | 1.9 °C | 2.19 °C | 0.88 °C |
| Cn1c(Nc2ccc(C(F)(F)F)cc2)nc2cc(Oc3ccnc(-c4ncc(C(F)(F)F)[nH]4)c3)ccc21 | 2.26 °C | 2.15 °C | 0.84 °C | 2.43 °C | 0.45 °C | 1.16 °C | 1.92 °C | 1.17 °C | 4.08 °C | 1.82 °C |
| COc1cc2c(N3CCN(C(=O)Nc4ccc(OC(C)C)cc4)CC3)ncnc2cc1OCCCN1CCCCC1 [Tandutinib (MLN518)] | 1.37 °C | 0.74 °C | 0.9 °C | 0.38 °C | 0.28 °C | 0.42 °C | 0.95 °C | 1.58 °C | 1.79 °C | 0.92 °C |
| NC(=O)c1ncn([C@@H]2O[C@H](CO)[C@@H](O)[C@H]2O)c1N [AICAR (Acadesine)] | 0.81 °C | 0.42 °C | 0.68 °C | 0.15 °C | 0.5 °C | 0.66 °C | 0.55 °C | 0.59 °C | 0.31 °C | 0.46 °C |
| COc1ccc(C(=O)Nc2sc3c(c2C(N)=O)CCCC3)cc1OC | 3.21 °C | 0.13 °C | 0.38 °C | 0.22 °C | 0.12 °C | 0.38 °C | 1.2 °C | 3.8 °C | 3.31 °C | 0.28 °C |
| COc1cc(F)c(F)c(Nc2ccc(I)cc2F)c1NS(=O)(=O)C1(C[C@H](O)CO)CC1 [Refametinib (RDEA119, Bay 86-9766)] | 0.64 °C | 0.25 °C | 0.61 °C | 0.09 °C | 0.41 °C | 0.71 °C | 0.41 °C | 0.19 °C | 0.79 °C | 0.72 °C |
| Cc1ccc(Nc2cc(N[C@@H]3CCCC[C@@H]3N)nnc2C(N)=O)nc1C | 2.16 °C | 0.73 °C | 0.52 °C | 2.19 °C | 1.5 °C | 1.66 °C | 1.11 °C | 1.06 °C | 1.11 °C | 0.51 °C |
| CC(C)Nc1cc(-c2c[nH]c(C(=O)N[C@H](CO)c3cccc(Cl)c3)c2)c(Cl)cn1 | 0.06 °C | 0.08 °C | 0.57 °C | 1.86 °C | 0.44 °C | 0.2 °C | 0.3 °C | 1.54 °C | 1.63 °C | 1.97 °C |
